Test results taken from PubChem BioAssay (EPA / NIEHS).
Results filed as inconclusive are left out. Active and inactive are the calls of the source. Rule for the calls, unless noted: active = hit-call score of the fitted dose curve at least 0.9, where 1 is the maximum; inactive = score below 0.9.

Legend:
[1] = CCTE_Shafer_MEA_dev_per_network_spike_spike_number_mean: CCTE's Neural Network Formation Assay for Mean Number of Spikes in a Network Spike, Shafer Lab (AID 2284053)
Summary of the method: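 Rat cortical primary cultures on 48-well MEA; compound from day 0, re-dosed with full media change DIV 5, 9. Recorded DIV 5, 7, 9, 12; spikes in 0.05 s window at network-spike peak ÷ total network spikes; AUC; loss vs DMSO.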

[2] = CCTE_Shafer_MEA_dev_per_network_spike_spike_percent: CCTE's Neural Network Formation Assay for Percent of Spikes in a Network Spike, Shafer Lab (AID 2284054)
Summary of the method: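 Rat primary cortical cultures, 1.5 x 10^5 cells/well on MEA. Continuous compound exposure d0–12, medium/compound renewed DIV 5, 9. Network-spike spike % (0.05 s peak window), AUC over 4 recordings, DMSO baseline.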

[3] = UKN5_HCS_SBAD2_cell_viability: Viability Assessment in the University of Konstanz (UKN) Leist Lab Neurite Outgrowth Assay in human iPSC-derived immature Dorsal Root Ganglia Neurons (UKN5) (AID 2284056)
Summary of the method: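 iPSC-derived immature peripheral neurons (SBAD2) seeded on Matrigel with CHIR99021, SU5402 and DAPT, dosed 1 h later for 24 h. Viability from Hoechst H-33342 and calcein-AM live staining, high-content imaging; bidirectional fit versus DMSO.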

[4] = CCTE_Shafer_MEA_dev_LDH: CCTE's Lactate Dehydrogenase Assay for Cytotoxicity in the Neural Network Formation Assay, Shafer Lab (AID 2284068; active = hit-call score of the fitted dose curve at least 0.9, where 1 is the maximum;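 note: exposure for twelve days from plating with re-dosing on DIV 5 and 9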)
Summary of the method: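 Rat cortical primary neurons, MEA culture; dosing day 0–12, full medium plus compound exchange DIV 5, 9. Read-out: LDH enzyme activity, spectrophotometric. DMSO = negative control/baseline; signal loss → cytotoxicity.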

[5] = CCTE_Shafer_MEA_acute_AB: CCTE's Alamar Blue Assay for Cytotoxicity in the Neural Acute Assay, Shafer Lab (AID 2284069; active = hit-call score of the fitted dose curve at least 0.9, where 1 is the maximum;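 note: active compounds lower the viability signal compared with DMSO wells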)
Summary of the method: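 Read-out: resazurin fluorescence (ex 544, em 590 nm) after CTB reagent at 1:6 dilution in fresh media. Cells: primary rat cortical neuron networks, DIV 13 or 15, chemically exposed on MEA plates; DMSO as negative control/baseline.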

[6] = UKN5_HCS_SBAD2_neurite_outgrowth: University of Konstanz (UKN) Leist Lab Neurite Outgrowth Assay in human iPSC-derived immature Dorsal Root Ganglia Neurons (UKN5) (AID 2284070); conditions: actives raise or lower the signal
Summary of the method: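 Read-out: calcein-AM-stained neurite area by high-content imaging, Hoechst H-33342 for viability, after 24 h exposure of iPSC-derived immature dorsal root ganglia neurons. Activity fitted in both directions relative to DMSO baseline.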

[7] = CCTE_Shafer_MEA_acute_LDH: CCTE's Lactate Dehydrogenase Assay for Cytotoxicity in the Neural Acute Assay, Shafer Lab (AID 2284086; active = hit-call score of the fitted dose curve at least 0.9, where 1 is the maximum;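 note: active means LDH release rises above DMSO vehicle level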)
Summary of the method: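 Rat cortical neurons cultured on microelectrode arrays; baseline 40-min recording, compound added, second 40-min recording; medium then sampled for released LDH (colorimetric kit, 490 nm). DMSO = negative control.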

[8] = CCTE_Shafer_MEA_dev_mutual_information_norm: CCTE's Neural Network Formation Assay for Mutual Information Normalization, Shafer Lab (AID 2284091)
Summary of the method: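 Developing rat cortical networks on 16-electrode MEA wells are treated throughout formation (DIV 0–12). Shared electrode information is recorded four times, converted to area-under-curve, and fitted for decreases against DMSO vehicle.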

[9] = UKN4_HCS_LUHMES_neurite_outgrowth: University of Konstanz (UKN) Leist Lab Neurite Outgrowth Assay in human LUHMES cells (UKN4) (AID 2284206); conditions: actives raise or lower the signal
Summary of the method: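 Day 0 switch to differentiation medium; day 2 replate (30000 cells/well) without cAMP and GDNF; compounds added 30 min–2 h later. At 23.5 h, 30 min calcein-AM/H-33342 live stain, then imaging.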

[10] = IUF_NPC1a_proliferation_area_72hr: Leibniz Research Institute for Environmental Medicine (IUF) 72-hour Neural Progenitor Cell Proliferation Area Assay (NPC1a) (AID 2284208)
Summary of the method: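 Proliferation read as increase in sphere area by phase-contrast imaging over 72 h continuous compound exposure (no renewal) of hNPC spheres grown with EGF/FGF at 37C, 5% CO2. Growth-factor withdrawal served as positive control; DMSO as baseline.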

[11] = IUF_NPC1_viability_72hr: Viability Assessment at 72 hours in the Leibniz Research Institute for Environmental Medicine (IUF) Neural Progenitor Cell Proliferation Assay (NPC1) (AID 2284209)
Summary of the method: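 hNPC spheres, 1/well, EGF+FGF medium, 37C/5% CO2; dosed day 0, 72 h, no re-dosing. Resazurin reduction (alamar blue) fluorescence; DMSO = negative control/baseline; growth-factor-free wells as positive control.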

[12] = UKN4_HCS_LUHMES_cell_viability: Viability Assessment in the University of Konstanz (UKN) Leist Lab Neurite Outgrowth Assay in human LUHMES cells (UKN4) (AID 2284232)
Summary of the method: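 Fluorescence intensity from high-content imaging of Hoechst H-33342/calcein-AM-stained cells served as the viability read-out. Human LUHMES precursors were differentiated 2 days, replated and treated 24 h; curves were fitted bidirectionally against DMSO.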

[13] = UKN2_HCS_IMR90_cell_viability: Viability Assessment in the University of Konstanz (UKN) Leist Lab Neural Crest Cell Migration Assay in human induced IMR90 Pluripotent Stem Cells (UKN2) (AID 2284233);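 note: viability of neural crest cells differentiated from IMR90 iPSC measured by calcein-AM fluorescence imaging; cells exposed to compound for 24 h after a 24 h migration phase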
Summary of the method: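 Human IMR90-derived neural crest cells were allowed to migrate for 24 h into a cell-free zone, then exposed to test chemicals for 24 h. Calcein-AM and Hoechst staining with high-content imaging gave viability, analysed against DMSO baseline.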

[14] = IUF_NPC2c_oligodendrocyte_migration_120hr: Leibniz Research Institute for Environmental Medicine (IUF) 120-hour Neural Progenitor Cell Migration Assay for Oligodendrocyte Migration (NPC2c) (AID 2284297);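 note: O4-positive oligodendrocyte migration distance divided by radial glia migration distance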
Summary of the method: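 Exposure runs 5 days from differentiation onset at 37C, seven concentrations plus solvent control, DMSO at most 0.1%, applied to primary hNPC spheres on laminin. After fixation, O4 immunostaining gives oligodendrocyte distance from the sphere core, relative to radial glia migration.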

[15] = IUF_NPC2a_radial_glia_migration_120hr: Leibniz Research Institute for Environmental Medicine (IUF) 120-hour Neural Progenitor Cell Migration Assay for Radial Glia Migration (NPC2a) (AID 2284298)
Summary of the method: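 Migration distance in um, sphere core edge to migration-area edge, derived by nuclei-density algorithm from Hoechst images after 120 h compound exposure. Primary hNPC spheres differentiated on poly-D-lysine/laminin in N2 medium, 37C; medium half-replaced day 3.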

[16] = IUF_NPC2b_neuronal_migration_120hr: Leibniz Research Institute for Environmental Medicine (IUF) 120-hour Neural Progenitor Cell Migration Assay for Neuron Migration (NPC2b) (AID 2284300)
Summary of the method: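 TUBB3-positive neurons are imaged after 120 h of differentiation, and their mean distance from the sphere edge is normalised to radial glia migration. Single 0.3 mm fetal hNPC spheres on poly-D-lysine/laminin received 7 compound concentrations, ≤0.1% DMSO, refreshed at day 3.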

[17] = IUF_NPC3_neuronal_differentiation_120hr: Leibniz Research Institute for Environmental Medicine (IUF) 120-hour Neuronal Differentiation Assay (NPC3) (AID 2284301)
Summary of the method: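 Single 0.3 mm neurospheres from human fetal cortex were plated in differentiation medium containing test compound. Medium was half-replaced on day 3. After 120 h cells were fixed, immunostained and imaged, and neuronal fraction was scored against DMSO control.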

[18] = IUF_NPC4_neurite_length_120hr: Leibniz Research Institute for Environmental Medicine (IUF) 120-hour Neuronal Morphology Assay for Neurite Length (NPC4) (AID 2284302)
Summary of the method: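 Read-out is mean neurite length in µm of TUBB3-positive neurons, skeletonized from high-content fluorescence images after 120 h. Single 0.3 mm primary human neural progenitor spheres differentiated on poly-D-lysine/laminin under continuous compound exposure; DMSO was baseline.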

[19] = IUF_NPC4_neurite_area_120hr: Leibniz Research Institute for Environmental Medicine (IUF) 120-hour Neuronal Morphology Assay for Neurite Area (NPC4) (AID 2284305; active = hit-call score of the fitted dose curve at least 0.9, where 1 is the maximum)
Summary of the method: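 Neurite area is read out as the mean pixel area, excluding nuclei, of skeletonized TUBB3-positive neurons imaged after 120 h. Primary human neural progenitor spheres differentiated on poly-D-lysine/laminin with compound present from day 0. Activity was referenced to DMSO controls.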

[20] = IUF_NPC2-5_cytotoxicity_72hr: Cytotoxicity Assessment at 72 hours in the Leibniz Research Institute for Environmental Medicine (IUF) Neural Progenitor Cell Migration and Differentiation Assay for Cytotoxicity (NPC2-5) (AID 2284306; active = hit-call score of the fitted dose curve at least 0.9, where 1 is the maximum;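 note: LDH release into supernatant measured by resorufin fluorescence marking membrane damage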)
Summary of the method: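 Membrane integrity loss was scored from fluorescence (RFU) of resorufin generated by LDH in culture supernatant, 72 h after dosing. Differentiating human progenitor spheres received seven serial compound concentrations alongside a solvent control.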

[21] = IUF_NPC2-5_cytotoxicity_120hr: Cytotoxicity Assessment at 120 hours in the Leibniz Research Institute for Environmental Medicine (IUF) Neural Progenitor Cell Migration and Differentiation Assay (NPC2-5) (AID 2284307; active = hit-call score of the fitted dose curve at least 0.9, where 1 is the maximum)
Summary of the method: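 Membrane-integrity loss measured as LDH activity in medium supernatant via resazurin-to-resorufin fluorescence after 120 h exposure. hNPC spheres from GW 16-19 fetal cortex differentiated on poly-D-lysine/laminin, 37C, medium half-refreshed day 3; seven concentrations, DMSO max 0.1%.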

[22] = IUF_NPC2-5_cell_number_120hr: Cell Number Assessment at 120 hours in the Leibniz Research Institute for Environmental Medicine (IUF) Neural Progenitor Cell Migration and Differentiation Assay (NPC2-5) (AID 2284308);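 note: count of Hoechst-stained nuclei in migration zone around plated human neural progenitor spheres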
Summary of the method: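 Counting of all Hoechst-stained nuclei in the migration area at 120 h, versus DMSO control. Primary hNPC spheres differentiated on poly-D-lysine/laminin in N2 medium at 37C, dosed from day 0 (7 concentrations, DMSO ≤0.1%), half-refed day 3.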

[23] = IUF_NPC2-5_viability_120hr: Viability Assessment at 120 hours in the Leibniz Research Institute for Environmental Medicine (IUF) Neural Progenitor Cell Migration and Differentiation Assay (NPC2-5) (AID 2284312)
Summary of the method: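 Alamar blue resorufin fluorescence read after 5 days of differentiation, with compound present from day 0 and replenished at day 3. Primary hNPC spheres on laminin-coated plates, 37C; seven concentrations plus solvent control, fitted against DMSO.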

[24] = IUF_NPC1_cytotoxicity_72hr: Cytotoxicity Assessment at 72 hours in the Leibniz Research Institute for Environmental Medicine (IUF) Neural Progenitor Cell Proliferation Assay (NPC1) (AID 2284332; active = hit-call score of the fitted dose curve at least 0.9, where 1 is the maximum;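 note: rising LDH signal means more cytotoxicity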)
Summary of the method: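 Spheres of primary human neural progenitors are plated one per well on day 0 in growth-factor medium and dosed at once. After three days at 37C, supernatant LDH is measured fluorimetrically via resazurin reduction.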

Measured: outcome

CP(=O)(O)CCC(N)C(=O)O (centres undefined)
inactive: [1] | [2] | [3] | [4] | [5] | [6] | [7] | [8] | [9] | [10] | [11] | [12] | [13] | [14] | [15] | [16] | [17] | [18] | [19] | [20] | [21] | [22] | [23] | [24]
